Records with an inconclusive call do not appear. Values without a mark were called inactive. Calls follow the shape of the dose curve; as a rule, active = well fitted activation curve with a large enough effect in the signal ratio in the repeat runs, with a control signal flat (not every such curve was filed as active); inconclusive = weak or mixed curves, or effect the other way; inactive = no such curve, though single readings can be large or run the other way; the % refers to the signal ratio.
molecular target: Androgen receptor (Homo sapiens) (UniProt P10275); assay: qHTS assay to identify small molecule agonists of the androgen receptor (AR) signaling pathway (AID 743036); settings: HEK293 AR-UAS-bla GripTite, beta-lactamase FRET ratio, 16 h; series mostly up to 62.4 µM; activation: at the top concentration
Sequence (P10275 whole entry, looked up): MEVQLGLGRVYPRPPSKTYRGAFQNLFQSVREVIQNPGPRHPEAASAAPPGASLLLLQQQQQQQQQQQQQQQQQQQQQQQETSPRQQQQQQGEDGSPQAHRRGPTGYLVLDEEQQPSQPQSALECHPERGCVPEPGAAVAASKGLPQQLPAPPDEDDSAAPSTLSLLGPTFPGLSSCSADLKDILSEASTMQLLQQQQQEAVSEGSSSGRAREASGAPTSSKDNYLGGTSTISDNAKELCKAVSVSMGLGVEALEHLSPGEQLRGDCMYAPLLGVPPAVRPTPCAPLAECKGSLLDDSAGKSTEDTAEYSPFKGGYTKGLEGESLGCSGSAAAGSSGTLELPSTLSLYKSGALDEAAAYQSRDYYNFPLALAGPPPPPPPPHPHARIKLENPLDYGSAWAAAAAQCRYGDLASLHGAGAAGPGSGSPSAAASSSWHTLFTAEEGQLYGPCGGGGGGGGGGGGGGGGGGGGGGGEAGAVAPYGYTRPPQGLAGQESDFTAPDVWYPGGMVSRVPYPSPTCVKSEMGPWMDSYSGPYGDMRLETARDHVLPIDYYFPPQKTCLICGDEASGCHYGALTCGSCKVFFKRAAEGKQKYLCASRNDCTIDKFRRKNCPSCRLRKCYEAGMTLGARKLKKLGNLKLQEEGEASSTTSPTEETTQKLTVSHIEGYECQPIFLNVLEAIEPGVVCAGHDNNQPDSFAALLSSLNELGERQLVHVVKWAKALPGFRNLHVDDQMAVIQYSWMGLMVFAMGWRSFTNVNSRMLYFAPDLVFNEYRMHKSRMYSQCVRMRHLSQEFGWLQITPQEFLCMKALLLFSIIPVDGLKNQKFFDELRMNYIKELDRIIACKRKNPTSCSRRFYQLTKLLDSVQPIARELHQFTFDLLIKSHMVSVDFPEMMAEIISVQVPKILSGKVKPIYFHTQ
From the text: U.S. Tox21 Program National Center for Advancing Translational Sciences [NCATS] NIH Chemical Genomics Center [NCGC] U.S. Environmental Protection Agency [EPA] National Institutes of Environmental Health Sciences [NIEHS] National Toxicology Program [NTP] U.S. Food and Drug Administration [FDA] Tox21 Assay Overview: Androgen receptor (AR), a nuclear hormone receptor, plays a critical role in AR-dependent prostate cancer and other androgen related diseases. Endocrine disrupting chemicals (EDCs) and their interactions with steroid hormone receptors like AR may cause disruption of normal endocrine function as well as interfere with metabolic homeostasis, reproduction, developmental and behavioral functions. To identify the compounds that activate AR signaling, GeneBLAzer AR-UAS-bla-GripTite cell line (Invitrogen, Carlsbad, CA, USA) containing a beta-lactamase reporter gene under the control of an Upstream Activator Sequence (UAS) stably integrated into HEK293 cells was used to screen the Tox21 10K compound library.
Tox21 Assay Protocol Summary: AR-bla cells were dispensed at 2,000 cells/6 uL/well of assay medium into black wall/clear-bottom 1536-well plates using a Multidrop Combi (ThermoFisher Scientific, Waltham, MA) dispenser. After the assay plates were incubated at 37C and 5% CO2 for 4 h, 23 nL of compounds dissolved in DMSO, positive controls or DMSO only was transferred to the assay plate by a Pintool station (Kalypsys, San Diego, CA). The plates were incubated at 37C and 5% CO2 for 16 h. Then 1 uL of LiveBLAzerTM B/G FRET substrate was added using a Bioraptr Flying Reagent Dispenser (FRD) workstation (Beckman Coulter, Indianapolis, IN, USA). The plates were incubated at room temperature for 2 h, and fluorescence intensity was measured by an Envision plate reader (PerkinElmer, Shelton, CT).
% is scaled to controls: 0 for no effect and ±100 for the full control effect.

| SMILES | activation |
| --- | --- |
| S=C=Nc1ccccc1 | -5.57% [at 79.1 µM] |
| CCCCCCCc1ccc(O)cc1 | -11.4% |
| CN(C)c1ccc(N)cc1 | 5.66% |
| CC(C)N(C(=O)CCl)c1ccccc1 | 8.07% |
| COP(=O)(OC)O/C(=C\Cl)c1cc(Cl)c(Cl)cc1Cl | -9.46% |
| O=NN(CCO)CCO | -0.0687% |
| COc1ccc(Cc2nccc3cc(OC)c(OC)cc23)cc1OC | -0.107% [at 29.2 µM] |
| CCOC(=O)Cc1ccccc1 | 0.274% |
| CCOP(=S)(OCC)Oc1cc(C)nc(N(CC)CC)n1 | -16% |
| CC(C)=CC1C(C(=O)OC(C#N)c2cccc(Oc3ccccc3)c2)C1(C)C (configuration not stated) | 0.381% |
| Cc1ccc(C)c2ccccc12 | 2.16% |
| Fc1ccc(C(OCCN2CCN(CCCc3ccccc3)CC2)c2ccc(F)cc2)cc1 | -1.98% |
| C=CCOC(=O)c1ccccc1N | -2.79% [at 79.1 µM] |
| CC1=C2C[C@H]3[C@@H](CC=C4C[C@@H](O)CC[C@@]43C)[C@@H]2CC[C@]12O[C@@H]1C[C@H](C)CN[C@H]1[C@H]2C | -0.215% |
| O=[N+]([O-])C(Br)Br | 3.2% |
| CCOP(=S)(OCC)SC(CCl)N1C(=O)c2ccccc2C1=O (configuration not stated) | -1.88% |
| C[C@H]1[C@H](c2ccc(Cl)cc2)SC(=O)N1C(=O)NC1CCCCC1 | -14.7% |
| CCNS(=O)(=O)C(F)(F)C(F)(F)C(F)(F)C(F)(F)C(F)(F)C(F)(F)C(F)(F)C(F)(F)F | 0.186% |
| CC(C)NCC(O)c1ccccc1Cl (configuration not stated) | 9.29% |
| COc1ccc2c(c1OC)C(=O)O[C@@H]2[C@H]1c2cc3c(cc2CCN1C)OCO3 | 3.44% |
| BrCCCBr | -5.82% [at 79.1 µM] |
| BrCC(Br)(Br)Br | -8.37% [at 79.1 µM] |
